According to PubChem BioAssay:
Values without a mark were called inactive. For part of these data: Measured potencies and affinities stand elsewhere. Active and inactive are the calls of the source. Unless noted, how the calls were made is not given here.

What was measured:
[1] = antimalarial activity against Dd2 strain (AID 2302;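 active means growth inhibition above 50% at the single 2 µM test dose, taken to imply half-maximal potency below 2 µM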;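 further: 0% = DMSO untreated growth and 100% = chloroquine plus artemisinin killed control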); settings: P. falciparum Dd2 in RBCs, LDH growth readout, 72 h; at 2 µM; active compounds read high
[2] = HepG2 cytotoxicity, primary screen, cytotoxicity control for P. falciparum antimalarial project, cell-based, ATP luminescence (AID 2303;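 active means inhibition above 50%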;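 further: 0% = DMSO wells and 100% = digitonin-killed cells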); settings: HepG2 viability, 24-48 h, at 10 µM, active compounds read high
[3] = target: L-lactate dehydrogenase (Plasmodium falciparum (isolate CDC / Honduras)) (UniProt Q27743); experiment: PfLDH activity inhibition – cell lysate, 3D7 strain, counter-screen for P. falciparum growth inhibition project (AID 2304);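 further: 0% = vehicle and 100% = reference inhibitor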; settings: P. falciparum 3D7 crude extract, LDH APAD/NBT absorbance; at 2 µM; active compounds read high
[4] = inhibition of 3D7 malaria parasite growth – strain 3D7 (AID 2306);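 further: 0% = DMSO wells and 100% = chloroquine plus artemisinin control wells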; settings: P. falciparum 3D7 erythrocytic growth, LDH absorbance, 72 h; at 2 µM; active compounds read high
[5] = target: Calcium-dependent protein kinase 1 (Plasmodium falciparum (isolate 3D7)) (UniProt P62344); experiment: PfCDPK1 kinase inhibitors, biochemical, TCAMS library (AID 1159585; cut-off not given, nearly all actives have IC50 up to about 0.98 µM;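 further: inhibitors leave more ATP so luminescence rises with inhibition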); settings: recombinant PfCDPK1, Kinase-Glo ATP depletion luminescence
[6] = target: Plasmodium falciparum protein kinase 6 (PK6, PF3D7_1337100) (UniProt Q8IDW1); experiment: PfPK6 kinase inhibitors, biochemical, TCAMS library (AID 1159586); settings: recombinant PfPK6, Kinase-Glo ATP depletion luminescence
[7] = target: Protein kinase 7 (PK7), Plasmodium falciparum 3D7 (PF3D7_0213400) (UniProt Q7YTF7); experiment: inhibition of Plasmodium PK7 catalytic activity – biochemical, TCAMS antimalarial set, Kinase-Glo luminescence (AID 1159587); settings: recombinant PfPK7, Kinase-Glo ATP depletion luminescence
[8] = target: Calcium-dependent protein kinase 4 (Plasmodium falciparum (isolate 3D7)) (UniProt Q8IBS5); experiment: PfCDPK4 kinase inhibitors, biochemical, TCAMS library (AID 1159588; cut-off not given, nearly all actives have IC50 up to about 0.91 µM); settings: recombinant PfCDPK4, Kinase-Glo ATP depletion luminescence
Calcium-dependent protein kinase 4 (Plasmodium falciparum (isolate 3D7)), sequence (Q8IBS5 whole entry, looked up): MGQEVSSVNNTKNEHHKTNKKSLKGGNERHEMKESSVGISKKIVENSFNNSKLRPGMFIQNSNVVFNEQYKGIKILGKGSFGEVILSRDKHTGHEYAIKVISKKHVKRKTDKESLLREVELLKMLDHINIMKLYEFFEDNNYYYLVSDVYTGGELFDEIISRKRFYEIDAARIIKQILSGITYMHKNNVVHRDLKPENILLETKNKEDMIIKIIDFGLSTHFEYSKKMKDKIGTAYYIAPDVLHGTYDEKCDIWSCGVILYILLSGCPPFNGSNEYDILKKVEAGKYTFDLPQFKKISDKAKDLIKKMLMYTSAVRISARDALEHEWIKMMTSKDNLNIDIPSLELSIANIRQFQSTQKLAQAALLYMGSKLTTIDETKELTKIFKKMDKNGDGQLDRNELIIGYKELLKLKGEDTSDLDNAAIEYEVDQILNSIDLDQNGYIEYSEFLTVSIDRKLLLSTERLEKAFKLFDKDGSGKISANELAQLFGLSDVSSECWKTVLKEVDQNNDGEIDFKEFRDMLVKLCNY

Protein kinase 7 (PK7), Plasmodium falciparum 3D7 (PF3D7_0213400), sequence (Q7YTF7 1-343): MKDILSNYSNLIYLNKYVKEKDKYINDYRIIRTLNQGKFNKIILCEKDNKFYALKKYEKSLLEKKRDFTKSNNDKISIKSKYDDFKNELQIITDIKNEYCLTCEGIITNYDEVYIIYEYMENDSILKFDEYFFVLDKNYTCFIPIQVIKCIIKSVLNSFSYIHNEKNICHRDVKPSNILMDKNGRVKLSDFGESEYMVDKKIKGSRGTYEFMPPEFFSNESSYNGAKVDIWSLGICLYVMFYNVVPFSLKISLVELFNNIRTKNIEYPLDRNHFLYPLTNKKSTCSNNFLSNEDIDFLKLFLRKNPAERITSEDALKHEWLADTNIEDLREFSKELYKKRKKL
Calcium-dependent protein kinase 1 (Plasmodium falciparum (isolate 3D7)), sequence (P62344 whole entry, looked up): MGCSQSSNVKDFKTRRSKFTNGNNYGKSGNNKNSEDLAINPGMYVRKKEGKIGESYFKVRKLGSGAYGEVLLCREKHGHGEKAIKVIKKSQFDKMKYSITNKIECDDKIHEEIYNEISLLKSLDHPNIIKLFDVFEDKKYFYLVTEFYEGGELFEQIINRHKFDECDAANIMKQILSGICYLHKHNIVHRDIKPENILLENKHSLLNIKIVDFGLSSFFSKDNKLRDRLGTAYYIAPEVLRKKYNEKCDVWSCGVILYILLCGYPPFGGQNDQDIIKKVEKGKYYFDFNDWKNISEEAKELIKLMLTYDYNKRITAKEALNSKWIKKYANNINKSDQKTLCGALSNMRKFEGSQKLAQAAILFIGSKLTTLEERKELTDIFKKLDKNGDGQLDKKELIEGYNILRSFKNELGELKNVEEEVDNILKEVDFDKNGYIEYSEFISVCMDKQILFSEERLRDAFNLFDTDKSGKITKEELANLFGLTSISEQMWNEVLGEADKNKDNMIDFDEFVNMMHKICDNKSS
Plasmodium falciparum protein kinase 6 (PK6, PF3D7_1337100), sequence (Q8IDW1 1-305): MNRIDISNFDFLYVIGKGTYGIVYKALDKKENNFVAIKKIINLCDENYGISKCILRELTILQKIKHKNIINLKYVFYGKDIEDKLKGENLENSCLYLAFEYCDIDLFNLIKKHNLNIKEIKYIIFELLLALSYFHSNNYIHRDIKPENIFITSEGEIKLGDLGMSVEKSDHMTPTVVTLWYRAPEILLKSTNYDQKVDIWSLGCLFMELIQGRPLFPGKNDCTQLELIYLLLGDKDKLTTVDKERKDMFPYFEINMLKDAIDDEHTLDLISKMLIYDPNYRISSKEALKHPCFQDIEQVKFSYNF
L-lactate dehydrogenase (Plasmodium falciparum (isolate CDC / Honduras)), sequence (Q27743 whole entry, looked up): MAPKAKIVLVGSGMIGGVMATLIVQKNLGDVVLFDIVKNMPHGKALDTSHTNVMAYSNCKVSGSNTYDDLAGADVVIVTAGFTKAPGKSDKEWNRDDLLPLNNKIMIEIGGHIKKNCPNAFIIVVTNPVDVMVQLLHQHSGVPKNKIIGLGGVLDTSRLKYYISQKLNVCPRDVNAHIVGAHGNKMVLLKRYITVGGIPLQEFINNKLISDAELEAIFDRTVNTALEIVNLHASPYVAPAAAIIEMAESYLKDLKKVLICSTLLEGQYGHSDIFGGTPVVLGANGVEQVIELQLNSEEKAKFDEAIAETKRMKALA

Row | SMILES | growth inhibition [1] | inhibition [2] | inhibition [3] | growth inhibition [4] | outcome [5] | outcome [6] | outcome [7] | outcome [8]
1 | Oc1ccccc1CN1CCC(CCOC(c2ccccc2)c2ccc(Cl)cc2)CC1 (configuration not stated) | 99% (active) | 19% | -8% | 97% (active) | inactive | inactive | inactive | inactive
2 | CC(C)/C(=C(/F)CN1C(=O)C(NC(=O)c2cc3ccccc3[nH]2)C(=O)N(c2ccccc2)c2ccccc21)c1ccccc1 (configuration not stated) | 82% (active) | 7% | -2% | 98% (active) | inactive | inactive | inactive | inactive
3 | CC(Cc1ccc(OCc2ccccc2)c(Cl)c1)NCC(O)c1cccc(C(F)(F)F)c1 (configuration not stated) | 95% (active) | -2% | -4% | 97% (active) | inactive | inactive | inactive | inactive
4 | Cc1cc(O)cc2c(C3CCN(CC4CCN(C(=O)/C=C/c5ccc(Cl)c(Cl)c5)CC4)CC3)c[nH]c12 | 100% (active) | 33% | 3% | 101% (active) | inactive | inactive | inactive | inactive
5 | O=C(NC1CCC(CN2CCC(c3c[nH]c4ccccc34)CC2)CC1)c1cc2cccc([N+](=O)[O-])c2[nH]1 (configuration not stated) | 101% (active) | 36% | -1% | 103% (active) | inactive | inactive | inactive | inactive
6 | Oc1ccccc1CNCC(O)c1cc(C(F)(F)F)cc(C(F)(F)F)c1 (configuration not stated) | 100% (active) | 15% | 4% | 99% (active) | inactive | inactive | inactive | inactive
7 | O=C(/C=C/c1ccc(Cl)c(Cl)c1)NCCC1CCC(N2CCC(c3c[nH]c4ccccc34)CC2)CC1 (configuration not stated) | 99% (active) | 91% (active) | -1% | 102% (active) | inactive | inactive | inactive | inactive
8 | CCCCC1(NC(=O)[C@H](CC(C)C)Nc2ccc(C#N)c3ccccc23)CCCCC1 | 47% | 37% | 5% | 96% (active) | inactive | inactive | inactive | inactive
9 | COC(=O)c1ccc(CC(C)NCC(O)c2cccc(I)c2)cc1 (configuration not stated) | 54% (active) | 15% | -2% | 87% (active) | inactive | inactive | inactive | inactive
